Results as given in ChEMBL document CHEMBL3988442, “University of Dundee, Small-Polar-MMV Screening Library” (2021).

Target: T1, Arginase-2, mitochondrial (Homo sapiens) (UniProt P78540)
T1 sequence (whole entry): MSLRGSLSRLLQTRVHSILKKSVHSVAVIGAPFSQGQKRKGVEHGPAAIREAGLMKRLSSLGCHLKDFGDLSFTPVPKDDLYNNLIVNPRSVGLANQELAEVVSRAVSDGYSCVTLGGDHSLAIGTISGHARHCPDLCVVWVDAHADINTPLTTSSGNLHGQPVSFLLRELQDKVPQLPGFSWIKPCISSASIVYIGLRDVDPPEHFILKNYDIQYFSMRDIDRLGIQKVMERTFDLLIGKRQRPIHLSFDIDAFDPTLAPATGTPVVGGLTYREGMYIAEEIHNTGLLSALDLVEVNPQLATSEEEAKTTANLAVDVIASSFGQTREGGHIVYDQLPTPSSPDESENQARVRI
Assay: in vitro enzyme assay to detect the production of urea directly proportional to the activity of Arginase II
Assay type: functional
Parameters: scale not given: in the data most compounds retested in dose-response had high values
Conditions: 33.3 µM

Structure (SMILES)	Percent Effect
CCn1cc(Br)c(C(=O)NCc2cccnc2)n1	-9.65%
CCNC(=O)N1CCCCC1CCO (stereo not given)	6.67%
Cc1ccc(CN2Cc3c(C(=O)N(C)C)nn(C)c3C2)s1	-1.2%
COc1ccc(-n2ccc(C(=O)N3CCC(C(N)=O)C3)n2)cc1 (stereo not given)	1.29%
CC(C)(C)C(=O)NCCC(=O)NC(C)(C)c1ccc2c(c1)OCCO2	5%
Cn1ncc2c(NCCOc3ccc(F)cc3)nc(C3CCCC3)nc21	2.27%
O=C(CCc1ccsc1)NCC1CCN(c2ccccc2)C1 (stereo not given)	5.3%
CC(NC(=O)COc1nc(C(C)(C)C)no1)c1ccco1 (stereo not given)	2.86%
CCOCCN1CCN(Cc2nnc(C3CC3)o2)CC1CC (stereo not given)	18.6%
Cc1nccc(CNC(=O)NCCOc2ccc(F)c(F)c2)n1	-1.43%
COC[C@]12COC[C@H]1CN(Cc1cc(OC)cc(OC)c1)C2	6.05%
CN(C)CC(=O)N1CCC2(CC1)CN(c1ccsc1)C(=O)CO2	-0.233%
COc1ccc(-c2nnc(SC(C)C(=O)NC3CC3)[nH]2)c(OC)c1 (stereo not given)	-2.37%
Cc1cc(NC(=O)CCN2CCCC2Cn2cncn2)no1 (stereo not given)	-2.8%
CCN(CC)c1ccc(C(=O)NCc2cccnc2-n2cncn2)cn1	18.6%
O=C(c1ccco1)N1CCOCC2(C1)CN(c1ccccc1)C(=O)CO2 (stereo not given)	-27.8%
O=C(Cc1ccc2c(c1)CCO2)N1CCCCC1Cn1cccn1 (stereo not given)	-5.92%
CCCc1cc(=O)[nH]c2nnc(SCC(=O)NCc3ccc(C)cc3)n12	13.6%
CCc1cnc(CN(C(C)=O)C2CCN(CCc3cnn(C)c3)C2)o1 (stereo not given)	2.16%
Cc1nc(C)n(CC2CCCN(CCc3ccncc3)C2)n1 (stereo not given)	1.36%

Structure (SMILES)	Percent Effect
CCS(=O)(=O)N(C)C(=O)c1cc(C)n(-c2cccc(OC)c2)c1C	-5.32%
CCN(Cc1cccc(Cl)c1)Cc1nc2c(cnn2C)c(=O)[nH]1	-1.47%
Cc1cc(-c2cnn(CCNC(=O)C3CCCO3)c2C2CC2)on1 (stereo not given)	0.232%
COc1ccc(NC(=O)N2CCCC2c2ccco2)cc1OC (stereo not given)	-0.645%
Cn1cnc2c1C(COCC1CCOCC1)CN(C1CCOCC1)C2 (stereo not given)	3.96%
CCC(C)NC(=O)Cc1c(C)nc2c(c1C)c(=O)[nH]n2C (stereo not given)	1.38%
CN(C)C(=O)CN1C[C@@H]2CC[C@H](C1)N(Cc1cccc(Cl)c1Cl)C2	-19.6%
Cn1ccc(CN2CCC(COC3CCCC3)CC2)cc1=O	3.66%
Cn1cc(CCNC(=O)CCc2ccc3c(c2)OCO3)cn1	3.88%
Cc1cc(C(=O)N2CC[C@H](OCC3CC3)[C@@H]2Cc2cccnc2)no1	-36.4%
O=C(c1ccc(=O)[nH]n1)N1CC(c2nc(Cc3ccccc3)no2)C1	20.9%
Cc1cnn(CC2CCCCN2C(=O)c2ccc3nnc(C)n3c2)c1 (stereo not given)	-1.9%
CN(Cc1ccco1)C(=O)[C@H]1CSCN1C(=O)OC(C)(C)C	-4.32%
c1csc(-c2nc(CNC3CCc4ncnn4C3)co2)c1 (stereo not given)	2.13%
Cn1cc(CCNC(=O)NCc2nnc3n2CCC3)cn1	2.28%
Cc1nn(C)c(N(C)C)c1CNCc1cccnc1-n1cncn1	3.23%
Cn1ncc2c(=O)[nH]c(CN3CCCC3Cc3ccccc3)nc21 (stereo not given)	-3.24%
COc1ccccc1CC1CCCN(CC(N)=O)C1 (stereo not given)	2.32%
Cc1noc(C(C)C)c1C(=O)NCc1cc(F)cc(F)c1	3.92%
Cc1nc(CN(Cc2ccccc2)C2CCS(=O)(=O)C2)oc1C (stereo not given)	-1.08%
